# Screening data as filed in PubChem BioAssay.
# An excerpt weighted towards active compounds, which were near 6.2% of everything screened.
# ATXN viability – Viability Counterscreen for Primary qHTS for Inhibitors of ATXN expression; 400,000 tested, 0.49% active; AID 651635, 2014; S2 cells (HEK-293 line with an ATXN2-luciferase reporter) viability, CellTiter-Fluor protease fluorescence, 24 h; Potency, µM (doses to about 56.7 µM), most hits filed as cytotoxic; further: nearly all actives have a fitted effect of over 40% in size
# HT1080-NT tox – qHTS for induction of synthetic lethality in tumor cells producing 2HG: qHTS for the HT-1080-NT fibrosarcoma cell line; 360,000 tested, 1.6% active; HT-1080-NT fibrosarcoma viability, CellTiter-Glo ATP luminescence, 48 h; Potency, µM (series often up to 46.1 µM), without a hit: at the highest dose activity, negative = less viability, usual class: cytotoxic;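 further: NT is the 2HG producing partner of a matched IDH1 knockdown line; 0% = DMSO-treated cells and -100% = media-only wells without cells; nearly all actives have a fitted effect of over 55% in size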
#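 Read-out is CellTiter-Glo luminescence after 10 minutes at room temperature, following 48 hours' compound treatment of HT-1080-NT cells (750 cells/well, RPMI, 5% FBS, 37 degrees C).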
# ATXN2 expr inh – Primary qHTS for Inhibitors of ATXN expression; HEK-293 ATXN2-luciferase reporter, luminescence, 24 h; Potency, µM (top dose mostly 57 µM), for the others: at the highest dose activity change, negative = inhibition, actives largely listed as inhibitors; 360,000 tested, 0.72% active; AID 1745845, 2022; further: on the % scale 0 is the no-effect control and ±100 the full control effect; nearly all actives have a fitted effect of over 55% in size
#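 ATXN2-luciferase reporter cells (luciferase flanked by upstream and downstream ATXN2 gene portions) were treated 24 h at 37 °C with compounds at up to 57 uM. SteadyGlo luminescence gave expression; GF-AFC fluorescence gave viability.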
# HT1080 IDH1KD tx – qHTS for induction of synthetic lethality in tumor cells producing 2HG: qHTS for the HT-1080-IDH1KD cell line. HT-1080 IDH1 knockdown viability, ATP luminescence, 48 h. Potency, µM (titrated, usually from 46.1 µM), for inactives: at the top dose activity, negative = toxicity, hits mostly cytotoxic. 360,000 tested, 2% active;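 further: 0% = DMSO wells and -100% = cell-free medium wells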
#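 Using the IDH1-knockdown HT-1080 line run in the same batch and compound series as the NT line, viability after 48 h at 37 °C was determined by CellTiter-Glo luminescence and expressed as % activity.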
# KB-V1 MDR tox – qHTS assay for MDR1-selective chemotherapeutics: Primary screen using the drug-selected MDR subline cells KB-V1; AID 1347076, 2019; KB-V1 MDR cells viability, CellTiter-Glo, 72 h; Potency, µM (doses to about 46.1 µM), hits mostly cytotoxic; 400,000 tested, 3.4% active; further: on the % scale 0 is the no-effect control and ±100 the full control effect; nearly all actives have a fitted effect of over 60% in size
#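 Luminescent ATP read-out (CellTiter-Glo, 10 min) measures survival of drug-selected KB-V1 MDR cells after 72 h, 37 degrees C compound exposure. Medium: phenol-red-free DMEM, 10% FBS. Values from fitted concentration-response curves.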
# KB-3-1 cytotox – qHTS assay for MDR1-selective chemotherapeutics: Primary screen using the parental adenocarcinoma cell KB-3-1 | KB-3-1 viability, CellTiter-Glo ATP luminescence, 72 h | Potency, µM (highest dose often 46.1 µM), hits mostly cytotoxic | 400,000 tested, 1.4% active | AID 1347075, 2019; further: on the % scale 0 is the no-effect control and ±100 the full control effect; nearly all actives have a fitted effect of over 60% in size
#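 Cytotoxicity measured as CellTiter-Glo luminescence after 72 h at 37 C. Compound titrations were pinned onto drug-naive KB-3-1 parental adenocarcinoma cells grown in DMEM with 10% FBS, and normalized data fitted to concentration-response curves.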
# Numbers without * were called inactive; i = inactive; ? = inconclusive; / = not tested or not shown; [ ] = dose if it differs, or a comment. The call rests on the fitted dose curve; in most records, active means well fitted curve in the direction sought with a large enough effect; inconclusive means small, poorly fitted or top-dose-only effect, or another doubt; inactive means no such curve, though single readings can be large; an effect the other way counts as inactive or inconclusive. Potency means the concentration at half of the fitted maximal effect.
SMILES,ATXN viability,HT1080-NT tox,ATXN2 expr inh,HT1080 IDH1KD tx,KB-V1 MDR tox,KB-3-1 cytotox
Cc1cc(=O)[nH]c2ccc(Cc3ccccc3)cc12,i,-25.1%,114.1%,-16.7%,9.2µM*,?
COc1ccc(C(=O)N(C)Cc2cnn(Cc3ccccc3)c2)cc1S(=O)(=O)N1CCOCC1,i,5.8µM*,/,5.8µM*,i,5.8µM*
CCCCN(C)S(=O)(=O)c1ccc(NC2=NS(=O)(=O)c3ccccc32)cc1,i,/,-3.4%,/,i,i
Cn1c(=O)[nH]c2cc3ccccc3cc21,i,12.6%,22.1%,1.6%,1.3µM*,1.64µM*
Cc1ccc(-c2ccccc2C#N)cc1,i,/,3.6%,/,/,/
COc1cccc(CNC(=O)c2c(OC)cc(=O)n3c2CCN(C(=O)c2csc(C)n2)CC3)c1,i,/,/,/,/,/
CCN(CC)c1ccc(/C=C(\C#N)c2ccccn2)cc1,/,?,-10.7%[11.3 µM],?,?,?
CCCc1[nH]nc2c1C(c1ccsc1)C(C#N)=C(N)O2 (centres undefined),i,?,/,20.6µM*,i,i
COc1ccccc1-c1nc2c(c(SCc3ccc(F)cc3Cl)n1)Cc1c(CO)cnc(C)c1O2,i,/,12.8%,/,i,i
O=C1CC(c2ccc(Cl)cc2)Sc2nc(-c3ccc(F)cc3)nn21 (centres undefined),i,/,-6.3%,/,i,i
CCCn1c(NCc2ccco2)nc2ccccc21,i,1.0%,-4.7%,-21.6%,20.6µM*,i
COC(=O)C1=CN(c2ccc(OC)cc2)C(N)=C(C#N)C1c1ccc(OC)cc1 (centres undefined),/,-17.2%,/,-15.2%,i,i
Cc1cc(C)cc(NS(=O)(=O)c2ccc(-c3cnc(C4CC4)o3)cc2)c1,i,1.3µM*,/,0.651µM*,4.11µM*,1.16µM*
CCc1n[nH]c(=S)n1/N=C/c1cccc2ccccc12,i,-4.3%,4.5%,-6.3%,5.8µM*,6.51µM*
CCCCN(C)S(=O)(=O)c1ccc(C(=O)N(CCN(C)C)c2nc3ccc(C)cc3s2)cc1,i,-6.7%,/,-6.0%,i,i
CCN1CCOC(=O)C1CC(=O)Nc1ccc(Br)cc1 (centres undefined),i,/,11.8%,/,i,i
Cc1ccccc1N1CCN(S(=O)(=O)c2nnc(NC(=O)c3ccc(C(C)C)cc3)s2)CC1,i,/,17.9%,/,i,i
Cn1c(NCCN2CCCC2)nc2cc(-c3ccccc3)sc2c1=O,i,?,?,13µM*,i,i
Cc1ccc(N2C(=O)C(CC(=O)Nc3ccccc3)N(CCC3=CCCCC3)C2=O)cc1 (centres undefined),i,/,2.7%,/,i,i
COc1cc(C(=O)NC2CCN(C)CC2)ccc1Nc1ncc2c(n1)N(C1CCCCC1)CCC(=O)N2C,?,?,0.0%,4.61µM*,i,?
Cc1ccc2c(c1)c1c(n2CC(O)Cn2ccnc2C)C(=O)CCC1 (centres undefined),i,-15.9%,-12.5%,-2.7%,i,i
COc1cc(CNCc2ccccn2)ccc1OCc1ccc(Cl)cc1Cl,i,23.1µM*,-23.1%,20.6µM*,?,?
Oc1c(N=NC(=S)Nc2ccccc2F)c2ccccc2n1Cc1ccccc1Cl,?,13µM*,-29.6%,-1.4%,i,4.11µM*
COc1ccc(-c2cc(C(F)(F)F)nc(S(=O)(=O)CCCC(=O)Nc3cccnc3Cl)n2)cc1OC,?,?,?,10.3µM*,i,i
CCc1ccccc1NC(=O)CSc1ncc(S(=O)(=O)c2ccccc2)c(N)n1,i,/,-7.3%,/,i,i
SMILES,ATXN viability,HT1080-NT tox,ATXN2 expr inh,HT1080 IDH1KD tx,KB-V1 MDR tox,KB-3-1 cytotox
COc1ccc(C(=O)CC(=O)c2ccc(C(C)(C)C)cc2)cc1,i,1.1%,?,-17.4%,?,i
Cc1ccc(S(=O)(=O)N2[C@H](CC(=O)c3ccccc3)OC[C@@H]2C(C)C)cc1,/,-17.4%,/,-18.0%,?,?
Cc1cccc(/C=C2\Sc3ccc(C(=O)N4CCCCC4)cc3N(C)C2=O)c1,?,18.4µM*,/,-24.5%,?,i
Cc1ccc(NC2=C/C(=N\S(=O)(=O)c3cccs3)c3ccccc3C2=O)c(C)c1,8.91µM*,7.31µM*,?,6.51µM*,5.17µM*,6.51µM*
Cc1ccccc1C(=O)OCc1cc(=O)n2nc(-c3cccs3)sc2n1,i,/,4.7%,/,i,i
Clc1cccc(CNCCCSc2nnnn2-c2ccccc2)c1,i,/,-5.7%,/,i,i
CCN(CC)S(=O)(=O)c1ccc(N2C(=O)CC2(/C=C/c2ccccc2)C(=O)NC2CCCC2)cc1 (centres undefined),i,0.1%,2.4%,-8.4%,2.59µM*,i
Cc1cc(C(=O)COc2cccnc2[N+](=O)[O-])c(C)n1Cc1ccco1,i,?,-9.3%,20.6µM*,?,?
Cc1ccc(CCNC(=O)CCCn2c(=O)c3ccccc3n(Cc3ccccc3C#N)c2=O)cc1,i,/,13.2%,/,i,i
O=C(/C(N=Nc1cccc(C(F)(F)F)c1)=C(/O)c1cccs1)C(F)(F)F,?,?,?,20.6µM*,?,?
COc1cccc(C(=O)Nc2cccc3ccccc23)c1,?,0.8%,2.0%,2.7%,i,i
CNc1cccc(S(=O)(=O)N2CCCN(S(=O)(=O)c3ccc4c(c3)OCCO4)CC2)c1,/,/,/,/,i,i
O=C(N/N=C/c1ccccn1)c1cc(-c2ccc3ccccc3c2)n[nH]1,?,?,?,16.4µM*,i,i
O=C(CCN1C(=O)/C(=C/c2ccccc2)SC1=S)Nc1ccccn1,i,-4.6%,-12.4%,-6.0%,i,i
CC1(COc2ccc3c(c2)ncn3-c2ccc3cccc(N4CCC(N)CC4)c3n2)COC1,/,/,12.2µM*,/,/,/
O=c1cc(-c2ccccc2)[nH]c2ccc(F)cc12,i,?,5.0%,2.31µM*,?,1.16µM*
